This is an account of results in PubChem BioAssay AID1986 (Sanford-Burnham Center for Chemical Genomics, 2009).

SMILES strings stand for the structures. Among all 290,000 compounds or so, about 890 (0.31%) were called active. Cut-off read from the data, not from the text of the source: active = inhibition mostly above about 52% (no sharp cut-off); inactive = mostly below about 76%. Many of the other results were omitted from the sample, so actives are more common in it than they were.

The nature of this assay: cell-free HIV fusion peptide-binding blockers – biochemical, uHTS, fluorescence dequenching, primary screen (AID 1986). The conditions noted are these: 30 min, stronger effect = higher value.
[1] abbreviates: measured here: repeat confirmation average inhibition, at 18.6 µM.

In the case of `COCCNC(=O)Cn1cc(C=C2C(=O)NC(=O)NC2=O)c2ccccc21`, the inhibition (at 20 µM) is 43.1% (inactive).

For `Cc1cc(/C=C2\C(=O)NC(=O)N(c3ccccc3)C2=O)c(C)n1-c1ccc(C(=O)O)c(Cl)c1`, the inhibition (at 20 µM) is 9.8% (inactive).

Turning to `COC(=O)N(C)c1ccc(C(O)(C(=O)OC)C(F)(F)F)cc1` (centres undefined), for the setting “at 20 µM”, the inhibition is 0% (inactive).

As for `CCn1nc(/C=C/c2ccccc2)nc2c(=O)n(C)c(=O)nc1-2`, the inhibition (at 20 µM) was 1.1% (inactive).

Regarding `CCOC(=O)Cn1cc(C=C2C(=O)N(C)C(=O)N(C)C2=O)c2ccccc21`, the inhibition is 58.4% (active) (at 20 µM) and 149% under setting [1].

Regarding `COCCNC(=O)Cn1cc(/C=C2\C(=O)NC(=O)N(c3cccc(C)c3C)C2=O)c2ccccc21`, the inhibition reads like this: (at 20 µM) 90.2% (active); under setting [1], 50.7%.

`CN1CCN(c2ccccc2N)CC1`: for the setting “at 20 µM”, the inhibition was 1.6% (inactive).

For the compound `CCc1cc(=O)oc2c(C)c(OCC(=O)N3C[C@H]4C[C@@H](C3)c3cccc(=O)n3C4)ccc12`, the inhibition (at 20 µM) is 1.3% (inactive).

Take `CCOC(=O)c1c(C)c(P(=S)(N2CCOCC2)N2CCOCC2)n(C)c1C`: the inhibition (at 20 µM) was -1.8% (inactive).

Turning to `CCn1nc(-c2cccs2)nc2c(=O)n(C)c(=O)nc1-2`, for the setting “at 20 µM”, the inhibition is 1.6% (inactive).

Consider `CC(C)n1c(=O)c(C=Nc2ccc(Cl)cc2)c(O)n(Cc2ccco2)c1=O`, for which the inhibition was 52.7% (inactive) (at 20 µM) and 4.1% under setting [1].

As for `O=C(COc1ccccc1)c1cn(Cc2ccccc2)c2ccccc12`, the inhibition (at 20 µM) was 80.8% (active).

`O=C1NC(=O)[C@]2(Cc3ccccc3N3CCN(c4ccccc4)CC32)C(=O)N1Cc1ccccc1` (some centres undefined): the inhibition (at 20 µM) was 1.5% (inactive).

For `O=P(/C(=N/O)N1CCOCC1)(N1CCOCC1)N1CCOCC1`, the inhibition (at 20 µM) is 2.4% (inactive).

With `COc1ccc(CCNCc2cccn2C)cc1`, for the setting “at 20 µM”, the inhibition was -1.8% (inactive).

With `O=C(O)c1cccc2c1NC(C(=O)O)C1CC(Sc3ccccc3[N+](=O)[O-])C(Cl)C21` (centres undefined), under “at 20 µM”, the inhibition was 63.2% (active).

Consider `CCn1nc(-c2ccccc2)nc2c(=O)n(C)c(=O)nc1-2`, for which the inhibition runs as follows: (at 20 µM) 80.2% (active); under setting [1], 60.9%.

For the compound `CC(=O)c1ccc2c(c1)C1C(Cl)C(Sc3ccccc3[N+](=O)[O-])CC1C(C(=O)O)N2` (centres undefined), the inhibition is, setting by setting: (at 20 µM) 54.5% (inactive); under setting [1], 1.3%.

With `O=C(NCc1ccccn1)c1ccccc1Cl`, the inhibition (at 20 µM) is -1.3% (inactive).

On to `COC(=O)Cn1cc(C=C2C(=O)NC(=O)NC2=O)c2ccccc21`, for which the inhibition (at 20 µM) is 10% (inactive).

In the case of `COCCNC(=O)Cn1cc(/C=C2\C(=O)NC(=O)N(c3ccccc3F)C2=O)c2ccccc21`, the inhibition (at 20 µM) was 159% (inactive).

In the case of `CC(C)n1c(=O)c(C=Nc2ccc(Br)cc2)c(O)n(Cc2ccco2)c1=O`, the inhibition (at 20 µM) is 66.2% (active).

With `CC/C(=N\NC(=O)c1ccccc1O)c1c(O)n(C2CCCCC2)c(=O)[nH]c1=O`, the inhibition was 51.3% (inactive) (at 20 µM) and 46.2% under setting [1].

On to `CCN1C(=O)NC(=O)/C(=C\c2cn(CC(=O)N3CCCCC3)c3ccccc23)C1=O`, for which, for the setting “at 20 µM”, the inhibition was 92.7% (active).

As to `Cc1ccc2c(c1Cl)NC(C(=O)O)C1CC(Sc3ccccc3[N+](=O)[O-])C(Cl)C21` (centres undefined), the inhibition reads like this: (at 20 µM) 63% (inactive); under setting [1], 28%.

In the case of `Cc1cc(/C=C2\C(=O)NC(=O)N(Cc3ccccc3)C2=O)c(C)n1-c1ccc(Cl)c(C(=O)O)c1`, the inhibition (at 20 µM) was 52.5% (active).

As to `CC1=C(C(=O)O)N2C(=O)C(NC(=O)Cc3ccccc3)C2SC1` (centres undefined), for the setting “at 20 µM”, the inhibition is 3.3% (inactive).

As for `O=C(O)Cn1cc(C=C2C(=O)NC(=O)NC2=O)c2ccccc21`, the inhibition (at 20 µM) is 4.8% (inactive).

Turning to `O=C(Cn1cc(C=C2C(=O)NC(=O)NC2=O)c2ccccc21)NCC1CCCO1` (centres undefined), the inhibition reads like this: (at 20 µM) 61.4% (active); under setting [1], 112%.

With `COc1ccc(-c2nc3ccc(C(=O)N4CCC5(CC4)OCCO5)cc3nc2-c2ccc(OC)cc2)cc1`, the inhibition (at 20 µM) is -1.1% (inactive).

Turning to `NC(=O)c1cn(C2CCCCC2)c2ccccc2c1=O`, the inhibition (at 20 µM) was -1.7% (inactive).

Turning to `CCn1cc(C=C2C(=O)N(C)C(=O)N(C)C2=O)c2ccccc21`, the inhibition (at 20 µM) was 6.6% (inactive).

As for `O=C1N(c2cccc(Cl)c2)C(c2cccnc2)N2CCCN12` (centres undefined), the inhibition (at 20 µM) was -0.5% (inactive).

Take `O=C(O)c1ccc(N=Cc2c(O)[nH]c(=O)[nH]c2=O)cc1`: the inhibition (at 20 µM) was 15.8% (inactive).

With `CCOC(=O)C1(c2ccccc2)CCN(CCC(=O)Nc2ccccc2OC)CC1`, the inhibition (at 20 µM) is 1.8% (inactive).

In the case of `CCC1CCCCN1P(=O)(c1ccc(C)o1)C(C)(C)C` (centres undefined), under “at 20 µM”, the inhibition is 5.9% (inactive).

With `Cc1cc(/C=C2\C(=O)NC(=O)N(Cc3ccccc3Cl)C2=O)c(C)n1-c1ccc(C(=O)O)cc1`, the inhibition is, setting by setting: (at 20 µM) 67.8% (inactive); under setting [1], 40.6%.

Turning to `CC(C)n1c(=O)c(C=Nc2ccc(F)cc2)c(O)n(Cc2ccco2)c1=O`, where the note is “at 20 µM”, the inhibition was 0.1% (inactive).

In the case of `COCCCNC(=O)Cn1cc(/C=C2\C(=O)NC(=O)N(c3ccccc3F)C2=O)c2ccccc21`, for the setting “at 20 µM”, the inhibition is 159% (inactive).

Take `CC(C)(C)C(=O)c1cn(Cc2ccccc2)c2ccccc12`: the inhibition (at 20 µM) was -0.8% (inactive).

Take `COC(=O)Cn1cc(C=C2C(=O)N(C)C(=O)N(C)C2=O)c2ccccc21`: the inhibition was 118% (active) (at 20 µM) and 98.7% under setting [1].

For the compound `CN1C(=O)C(=Cc2cn(CC(=O)N3CCCC3)c3ccccc23)C(=O)N(C)C1=O`, the inhibition (at 20 µM) was 9.1% (inactive).

`CCN(CC)C(=O)Cn1cc(C=C2C(=O)N(C)C(=O)N(C)C2=O)c2ccccc21`: the inhibition (at 20 µM) was 9.3% (inactive).

Regarding `Cc1ccc(-n2c(O)c(C=NC3CCCC3)c(=O)[nH]c2=O)c(C)c1`, under “at 20 µM”, the inhibition was 2.6% (inactive).

On to `CCOC(=O)c1cc(CC)sc1/N=C/C1C(=O)NC(=S)NC1=O`, for which, under “at 20 µM”, the inhibition is 30.8% (inactive).

For `CCCCCC(=O)N[C@@H](c1ccccc1)[C@@H](O)C(=O)O[C@H]1C[C@@]2(O)[C@@H](OC(=O)c3ccccc3)C3[C@](C)(C(=O)[C@H](O)C(=C1C)C2(C)C)[C@@H](OC1OCC(O)C(O)C1O)C[C@H]1OC[C@@]31OC(C)=O` (some centres undefined), the inhibition (at 20 µM) is 0% (inactive).

With `CC(Cc1ccccc1)[n+]1cc(/N=C(\[O-])Nc2ccccc2)on1` (centres undefined), the inhibition (at 20 µM) was -1.8% (inactive).

Regarding `CCOP(=O)(OCC)C(NC(=O)C(C)C)C(Cl)(Cl)Cl` (centres undefined), the inhibition (at 20 µM) is 0.1% (inactive).

For the compound `CCOC(=O)C1CCN(Cc2ccc(Cl)nc2)CC1`, under “at 20 µM”, the inhibition was -0.9% (inactive).

As for `CCC(=O)c1cn(Cc2ccccc2)c2ccccc12`, the inhibition (at 20 µM) is -1.1% (inactive).

`CCOC(=O)C1CCN(C(C)C(=O)c2c(C)[nH]c3cc(C)ccc23)CC1` (centres undefined): under “at 20 µM”, the inhibition was 8.4% (inactive).

For the compound `COc1ccc(C(=O)CC2(CC(=O)c3ccc(OC)cc3)C(=O)N(C)C(=O)N(C)C2=O)cc1`, the inhibition (at 20 µM) was 3.7% (inactive).

As for `CC1Oc2cc3c(-c4c(O)cc(O)c5c(O)c6c(cc45)OC(C)C(C)C6=O)c(O)cc(O)c3c(O)c2C(=O)C1C` (centres undefined), where the note is “at 20 µM”, the inhibition is 54.2% (active).

On to `O=C(C1c2ccccc2C(=O)N2CCc3ccccc3C12)N1CCC2(CC1)OCCO2` (centres undefined), for which the inhibition (at 20 µM) is -2.3% (inactive).

A word on the inhibition: it is the change of the read-out against control, counted positive when it falls.
